These results are taken from publication PMC7862700, “An all-to-all approach to the identification of sequence-specific readers for epigenetic DNA modifications on cytosine”.

Holding throughout (test): DAPPL (digital affinity profiling via proximity ligation, sequencing); 10 mM Tris-HCl pH 7.5, 50 mM NaCl, 1 mM DTT, 4% glycerol, room temperature, 30 min; GST-TFs on glutathione beads, 16-mer random dsDNA library, 0.1% formaldehyde crosslink after washing; high values mean tight binding
Common to all, as to conditions: protein: recombinant; tags: N-terminal GST; dsDNA, one strand shown

One test addresses T1, ERF (Homo sapiens, UniProt P50548 1-548).
T1 sequence: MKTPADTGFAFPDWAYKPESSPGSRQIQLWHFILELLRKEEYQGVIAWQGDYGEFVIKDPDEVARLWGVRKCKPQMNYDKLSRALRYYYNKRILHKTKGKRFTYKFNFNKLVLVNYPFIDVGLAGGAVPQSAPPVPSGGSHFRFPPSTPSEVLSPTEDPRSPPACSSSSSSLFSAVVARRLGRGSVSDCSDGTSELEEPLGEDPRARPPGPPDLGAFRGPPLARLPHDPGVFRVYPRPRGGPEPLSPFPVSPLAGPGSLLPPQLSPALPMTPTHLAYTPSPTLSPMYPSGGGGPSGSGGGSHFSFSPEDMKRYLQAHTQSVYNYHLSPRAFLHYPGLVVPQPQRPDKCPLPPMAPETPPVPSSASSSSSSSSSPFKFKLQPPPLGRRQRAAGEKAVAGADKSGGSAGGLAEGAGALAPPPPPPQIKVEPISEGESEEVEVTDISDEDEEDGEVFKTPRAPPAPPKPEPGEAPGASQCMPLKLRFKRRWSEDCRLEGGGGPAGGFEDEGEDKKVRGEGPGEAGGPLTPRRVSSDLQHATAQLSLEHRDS
The method in brief:
(§1)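 Beads coated with glutathione captured GST-fused human transcription factors that had been expressed in yeast, and the factors were then given DNA barcodes and pooled with a tag-only sample. The pools were incubated with 200 nmole of a random double-stranded 16-mer DNA library in Tris/NaCl/DTT/glycerol buffer for 30 min at room temperature, washed, crosslinked with 0.1% formaldehyde and proximity-ligated with BsaI/T4 ligase at 37 °C for 1 h. PCR amplification and Illumina NextSeq500 sequencing came last. Binding signal is each hexamer's read frequency for a factor divided by its frequency for the tag-only sample.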

The target of a further test is T2, ETV3L (Homo sapiens, UniProt Q6ZN32 1-361).
T2 sequence: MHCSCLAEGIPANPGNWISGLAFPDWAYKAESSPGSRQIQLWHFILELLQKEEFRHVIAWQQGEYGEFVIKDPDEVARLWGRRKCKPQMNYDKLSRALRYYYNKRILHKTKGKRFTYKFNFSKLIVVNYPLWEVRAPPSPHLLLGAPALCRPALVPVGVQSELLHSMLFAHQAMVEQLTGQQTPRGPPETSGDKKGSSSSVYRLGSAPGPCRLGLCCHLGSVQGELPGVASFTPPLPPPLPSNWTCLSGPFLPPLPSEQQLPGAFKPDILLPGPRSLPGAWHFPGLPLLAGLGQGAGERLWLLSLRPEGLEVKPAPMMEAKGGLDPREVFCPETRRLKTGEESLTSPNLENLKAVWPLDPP
The method in brief:
as §1

The target of the next test is T3, ETS2 (Homo sapiens, UniProt P15036 1-469).
T3 sequence: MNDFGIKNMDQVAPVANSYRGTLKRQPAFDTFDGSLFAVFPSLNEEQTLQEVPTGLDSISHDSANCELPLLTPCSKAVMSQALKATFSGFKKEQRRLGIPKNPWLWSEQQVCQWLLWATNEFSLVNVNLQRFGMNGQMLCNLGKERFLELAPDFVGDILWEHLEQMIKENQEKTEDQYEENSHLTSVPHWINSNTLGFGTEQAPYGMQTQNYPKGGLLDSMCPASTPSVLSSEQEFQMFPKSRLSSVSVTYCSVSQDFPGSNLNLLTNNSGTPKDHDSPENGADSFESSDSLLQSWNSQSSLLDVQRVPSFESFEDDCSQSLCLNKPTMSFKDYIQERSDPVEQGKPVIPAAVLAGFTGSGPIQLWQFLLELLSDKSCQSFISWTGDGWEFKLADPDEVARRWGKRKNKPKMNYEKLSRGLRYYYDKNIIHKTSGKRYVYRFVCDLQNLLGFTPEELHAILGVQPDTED
Summed up:
as §1

The target in the next test is T4, SPDEF (Homo sapiens, UniProt O95238 1-335).
T4 sequence: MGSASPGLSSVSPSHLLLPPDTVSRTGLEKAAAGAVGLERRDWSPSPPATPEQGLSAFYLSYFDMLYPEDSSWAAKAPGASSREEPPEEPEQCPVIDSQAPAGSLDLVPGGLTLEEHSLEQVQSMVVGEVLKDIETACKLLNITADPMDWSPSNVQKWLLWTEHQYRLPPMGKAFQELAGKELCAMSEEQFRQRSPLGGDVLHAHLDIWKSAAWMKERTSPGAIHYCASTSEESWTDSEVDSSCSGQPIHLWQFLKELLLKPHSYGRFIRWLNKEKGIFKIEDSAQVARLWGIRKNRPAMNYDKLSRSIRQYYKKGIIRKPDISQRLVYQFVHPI
The method in brief: as §1

The next test has as its target T5, ETV7 (Homo sapiens, UniProt Q9Y603 1-341).
T5 sequence: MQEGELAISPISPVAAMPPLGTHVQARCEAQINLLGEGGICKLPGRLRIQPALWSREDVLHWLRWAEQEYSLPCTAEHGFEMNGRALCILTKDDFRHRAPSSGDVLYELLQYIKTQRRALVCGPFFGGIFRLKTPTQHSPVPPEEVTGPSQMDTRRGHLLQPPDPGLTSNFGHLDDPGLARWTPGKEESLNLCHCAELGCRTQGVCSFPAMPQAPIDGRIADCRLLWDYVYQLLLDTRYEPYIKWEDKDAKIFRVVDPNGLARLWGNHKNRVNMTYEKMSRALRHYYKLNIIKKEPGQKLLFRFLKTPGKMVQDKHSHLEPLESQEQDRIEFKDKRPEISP
The method in brief:
as §1

The next test concerns the target T6, ELF5 (Homo sapiens, UniProt Q9UKW6-2 1-255).
T6 sequence: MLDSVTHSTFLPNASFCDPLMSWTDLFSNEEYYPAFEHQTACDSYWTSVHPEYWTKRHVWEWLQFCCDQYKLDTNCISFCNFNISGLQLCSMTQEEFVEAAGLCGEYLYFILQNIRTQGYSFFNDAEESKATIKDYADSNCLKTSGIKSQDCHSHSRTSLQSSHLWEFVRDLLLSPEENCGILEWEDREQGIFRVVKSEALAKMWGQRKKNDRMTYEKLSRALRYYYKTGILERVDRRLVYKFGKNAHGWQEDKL
The method in brief: as §1

The target of a further test is T7, ETV3 (Homo sapiens, UniProt P41162-2 1-143).
T7 sequence: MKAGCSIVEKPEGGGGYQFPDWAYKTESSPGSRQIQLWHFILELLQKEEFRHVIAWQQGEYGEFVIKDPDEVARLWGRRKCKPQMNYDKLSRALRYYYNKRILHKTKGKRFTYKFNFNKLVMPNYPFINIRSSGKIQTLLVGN
Summed up:
as §1

Another test deals with ETV6 (Homo sapiens, UniProt P41212 1-452). Summed up: as §1
Chain of ETV6 (P41212 whole entry): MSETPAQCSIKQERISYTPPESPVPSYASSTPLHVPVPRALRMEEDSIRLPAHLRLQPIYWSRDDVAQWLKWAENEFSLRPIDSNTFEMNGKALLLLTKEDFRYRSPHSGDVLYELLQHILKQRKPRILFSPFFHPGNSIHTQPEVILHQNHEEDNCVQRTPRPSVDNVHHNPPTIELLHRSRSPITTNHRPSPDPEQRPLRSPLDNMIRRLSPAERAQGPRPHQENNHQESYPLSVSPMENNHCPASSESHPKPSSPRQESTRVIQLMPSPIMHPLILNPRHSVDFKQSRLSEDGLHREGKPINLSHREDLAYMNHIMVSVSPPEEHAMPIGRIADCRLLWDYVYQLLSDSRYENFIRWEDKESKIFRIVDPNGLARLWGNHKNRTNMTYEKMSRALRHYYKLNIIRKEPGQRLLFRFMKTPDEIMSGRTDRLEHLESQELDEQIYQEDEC

For the sequence AACCCG, the binding signal with ERF is 1.42 fold enrichment (6-mer frequency, TF over GST control); with ETV3L it was 1.34 fold enrichment (6-mer frequency, TF over GST control); in the test with ETS2, 1.45 fold enrichment (6-mer frequency, TF over GST control); with SPDEF it was 1.63 fold enrichment (6-mer frequency, TF over GST control); with ETV7, 1.47 fold enrichment (6-mer frequency, TF over GST control); with ELF5 it was 1.52 fold enrichment (6-mer frequency, TF over GST control). Also, the binding signal with ETV3 was 1.57 fold enrichment (6-mer frequency, TF over GST control); with ETV6, 1.5 fold enrichment (6-mer frequency, TF over GST control).
TGCGCT: the binding signal in the test with ERF is 1.33 fold enrichment (6-mer frequency, TF over GST control); with ETV3L, 1.21 fold enrichment (6-mer frequency, TF over GST control); in the test with ETS2 it was 1.43 fold enrichment (6-mer frequency, TF over GST control); in the test with SPDEF, 1.19 fold enrichment (6-mer frequency, TF over GST control); with ETV7 it was 1.17 fold enrichment (6-mer frequency, TF over GST control); with ELF5, 1.15 fold enrichment (6-mer frequency, TF over GST control). Moreover, the binding signal is 1.24 fold enrichment (6-mer frequency, TF over GST control) with ETV3 and 1.24 fold enrichment (6-mer frequency, TF over GST control) with ETV6.
As for TTTATC, the binding signal with ERF is 1.19 fold enrichment (6-mer frequency, TF over GST control); with ETV3L, 1.35 fold enrichment (6-mer frequency, TF over GST control); in the test with ETS2 it was 1.26 fold enrichment (6-mer frequency, TF over GST control); in the test with SPDEF, 1.25 fold enrichment (6-mer frequency, TF over GST control); with ETV7, 1.22 fold enrichment (6-mer frequency, TF over GST control); in the test with ELF5, 1.26 fold enrichment (6-mer frequency, TF over GST control). Besides, the binding signal is 1.29 fold enrichment (6-mer frequency, TF over GST control) with ETV3 and 1.24 fold enrichment (6-mer frequency, TF over GST control) in the test with ETV6.
On to TCTCCT, for which the binding signal with ERF is 1.34 fold enrichment (6-mer frequency, TF over GST control); in the test with ETV3L, 1.73 fold enrichment (6-mer frequency, TF over GST control); in the test with ETS2 it was 1.52 fold enrichment (6-mer frequency, TF over GST control); in the test with SPDEF, 1.32 fold enrichment (6-mer frequency, TF over GST control); with ETV7, 1.46 fold enrichment (6-mer frequency, TF over GST control); with ELF5, 1.41 fold enrichment (6-mer frequency, TF over GST control). In addition, the binding signal with ETV3 is 1.41 fold enrichment (6-mer frequency, TF over GST control); with ETV6, 1.44 fold enrichment (6-mer frequency, TF over GST control).
Regarding AATTGA, the binding signal is 1.24 fold enrichment (6-mer frequency, TF over GST control) in the test with ERF; 1.13 fold enrichment (6-mer frequency, TF over GST control) with ETV3L; 1.26 fold enrichment (6-mer frequency, TF over GST control) with ETS2; 1.15 fold enrichment (6-mer frequency, TF over GST control) with SPDEF; 1.28 fold enrichment (6-mer frequency, TF over GST control) with ETV7; 1.21 fold enrichment (6-mer frequency, TF over GST control) with ELF5. Besides, the binding signal with ETV3 was 1.17 fold enrichment (6-mer frequency, TF over GST control); in the test with ETV6 it was 1.19 fold enrichment (6-mer frequency, TF over GST control).
On to TCCAAT, for which the binding signal is 1.13 fold enrichment (6-mer frequency, TF over GST control) with ERF; 1.22 fold enrichment (6-mer frequency, TF over GST control) in the test with ETV3L; 1.2 fold enrichment (6-mer frequency, TF over GST control) with ETS2; 1.2 fold enrichment (6-mer frequency, TF over GST control) in the test with SPDEF; 1.33 fold enrichment (6-mer frequency, TF over GST control) with ETV7; 1.15 fold enrichment (6-mer frequency, TF over GST control) in the test with ELF5. The binding signal with ETV3 is 1.2 fold enrichment (6-mer frequency, TF over GST control); in the test with ETV6 it was 1.22 fold enrichment (6-mer frequency, TF over GST control).
